Here are results for 18 compounds from PubChem BioAssay (NCI).

The panel holds about 79,000 compounds, 15% with a hit somewhere; the sample as a whole holds those more often. Values without a mark were called inactive. Cut-off read from the data, not from the text of the source: active = growth inhibition above about 70%; inactive = the rest.

The nature of the test: NCI Yeast Anticancer Drug Screen. Data for the mec2-1 strain (AID 157). Conditions: S. cerevisiae mec2-1 strain, at 50.0 µM, active compounds read high. The essentials:
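Compounds were applied to mec2-1 yeast cells. Their growth was then compared with that of vehicle-treated cultures to give growth inhibition.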
On to `CO[C@@]12[C@@H]3N[C@@H]3CN1C1=C(C(=O)C(Nc3ccc(O)cc3C)=C(C)C1=O)[C@@H]2COC(N)=O`, for which the growth inhibition is 29.1%. For `COc1ccc(C(=O)OC2CC3CCC(C2)N3)cc1OC` (stereo not drawn) the value was -19.8%; for `Cc1ccc(-n2c(=S)[nH]c3ccccc3c2=O)cc1F`, -25.9%. As for `CCCOP(=O)(CCl)OCCC`, the figure is -5.05%. As for `COc1ccc(S(=O)(=O)F)cc1NC(=O)c1ccc2ccccc2c1O`, the figure is 7.75%; as for `O=C(CBr)OCS(=O)(=O)O`, -31.6%; as for `NC(=O)NNc1ccc([N+](=O)[O-])cc1[N+](=O)[O-]`, -5.4%. For the compound `C/C=C1\CN2CCC1CC2C(O)c1ccnc2ccc(O)cc12` (stereo not drawn), the growth inhibition was -13.7%. On to `CC(Cc1ccccc1)N(C)CC1C(=O)C2CCC1C2` (stereo not drawn), for which the growth inhibition is -12.6%. As for `c1ccc2c(c1)O[As](O[As]1Oc3ccccc3O1)O2`, the growth inhibition was 4.75%.

Regarding `C/C=C1/CN2CCC1CC2C(O)c1ccnc2ccc(OCCO)cc12` (stereo not drawn), the growth inhibition is -13.2%. As for `CN1CCN(c2ccc(Cl)cc2)CC1`, the figure is -17.6%; as for `NC(=NC1CCCCCCCCCCC1)N[N+](=O)[O-]`, 9.6%. For `O=C(/C=C/c1ccccc1)NCCc1cnc[nH]1` the value was 1.55%; for `Cc1ccc(-n2c(=S)[nH]c3ccccc3c2=O)cc1`, -7.95%.

Turning to `CNCCc1ccc(O)c(O)c1`, the growth inhibition was -13.2%. As for `Cc1ccc(-c2cc(Cl)c3cc(S(=O)(=O)F)ccc3n2)cc1`, the figure is -16.6%; as for `Brc1ccc(C[N+]23CCN(CC2)CC3)cc1`, -35.1%.
